# Results filed as inconclusive are left out. The source made the active and inactive calls. Calls come from the whole dose curve; as a rule, active = well fitted cell-killing curve with a large enough effect; inconclusive = small, poorly fitted or top-dose-only effect; inactive = flat fitted curve, though single readings scatter.
# Test: Cell Viability - LYMP2-009 (AID 968);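 note: cells exposed to compound for 24 h at 37 °C; 0% = DMSO alone and the full-kill end = tetraoctylammonium bromide at 92 µM; nearly all actives have a fitted effect of over 55% in size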
# Conditions: LYMP2-009 lymphoblastoid cell viability; series mostly up to 92.2 µM; activity change, negative = viability loss: at the top concentration
SMILES,"activity change, negative = viability loss",outcome
Oc1ccc(Cl)cc1,-1.83% (inactive),–
COP(=S)(OC)Oc1ccc(SC)c(C)c1,-3.26% (inactive),–
CC(C)c1cccc(C(C)C)c1O,-9.78% (inactive),–
C[C@]12CCC(=O)C=C1CC[C@@H]1[C@@H]2CC[C@]2(C)C(=O)CC[C@@H]12,–,inactive
CCC(C)(C)c1ccc(O)cc1,-5.86% (inactive),–
C[C@]12CCC(=O)C=C1CC[C@@H]1[C@@H]2CC[C@@]2(C)[C@H]1CC[C@]2(C)O,-15% (inactive),–
CCCC(C)(COC(N)=O)COC(N)=O,-2.91% (inactive),–
CN1C[C@H](C(=O)N[C@]2(C)O[C@@]3(O)[C@@H]4CCCN4C(=O)[C@H](Cc4ccccc4)N3C2=O)C=C2c3cccc4[nH]cc(c34)C[C@H]21,-22.2% (inactive),–
C[C@]1(O)CC[C@H]2[C@@H]3CCC4=CC(=O)CC[C@]4(C)[C@@]3(F)[C@@H](O)C[C@@]21C,-1.94% (inactive),–
COc1cc(OC)c(OC)cc1C=O,-9.8% (inactive),–
CCOC(=O)CC(SP(=S)(OC)OC)C(=O)OCC (configuration not stated),-21.5% (inactive),–
Clc1ccc(C(c2ccc(Cl)cc2)C(Cl)(Cl)Cl)cc1,-0.666% (inactive),–
CC(C)NC(C)C,-6.47% (inactive),–
Nc1ccccc1C(=O)O,-6.41% (inactive),–
COC(=O)C(c1ccccc1)C1CCCCN1 (configuration not stated),-5.76% (inactive),–
Nc1ccccc1,-7.13% (inactive),–
NCCc1ccc(O)cc1,-20.5% (inactive),–
O=P1(N(CCCl)CCCl)NCCCO1 (configuration not stated),-3.51% (inactive),–

# Test: Cell Viability - LYMP2-011 (AID 969);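 note: cells exposed to compound for 24 hours; 0% = DMSO only and full inhibition = 92 µM tetraoctylammonium bromide; nearly all actives have a fitted effect of over 60% in size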
# Conditions: LYMP2-011 lymphoblastoid cells viability; series mostly up to 92.2 µM; viability change, negative = cytotoxic: at the top concentration
# In short: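 2500 cells/well, 5 hr 37 C; compound added, 24 hr 37 C; CellTiter-Glo 30 min RT; luminescence. qHTS concentration-response, Hill-equation AC50. Tetraoctylammonium bromide positive control.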
SMILES,"viability change, negative = cytotoxic",outcome
Oc1ccc(Cl)cc1,-4.73% (inactive),–
COP(=S)(OC)Oc1ccc(SC)c(C)c1,-4.34% (inactive),–
CC(C)c1cccc(C(C)C)c1O,-1.34% (inactive),–
C[C@]12CCC(=O)C=C1CC[C@@H]1[C@@H]2CC[C@]2(C)C(=O)CC[C@@H]12,–,inactive
CCC(C)(C)c1ccc(O)cc1,0.435% (inactive),–
C[C@]12CCC(=O)C=C1CC[C@@H]1[C@@H]2CC[C@@]2(C)[C@H]1CC[C@]2(C)O,-13.7% (inactive),–
CCCC(C)(COC(N)=O)COC(N)=O,4.21% (inactive),–
CN1C[C@H](C(=O)N[C@]2(C)O[C@@]3(O)[C@@H]4CCCN4C(=O)[C@H](Cc4ccccc4)N3C2=O)C=C2c3cccc4[nH]cc(c34)C[C@H]21,-22.8% (inactive),–
C[C@]1(O)CC[C@H]2[C@@H]3CCC4=CC(=O)CC[C@]4(C)[C@@]3(F)[C@@H](O)C[C@@]21C,-3.84% (inactive),–
COc1cc(OC)c(OC)cc1C=O,3.91% (inactive),–
CCOC(=O)CC(SP(=S)(OC)OC)C(=O)OCC (configuration not stated),8.09% (inactive),–
Clc1ccc(C(c2ccc(Cl)cc2)C(Cl)(Cl)Cl)cc1,-1.62% (inactive),–
CC(C)NC(C)C,1.58% (inactive),–
Nc1ccccc1C(=O)O,0.273% (inactive),–
COC(=O)C(c1ccccc1)C1CCCCN1 (configuration not stated),-17.2% (inactive),–
Nc1ccccc1,-1.35% (inactive),–
NCCc1ccc(O)cc1,-1.59% (inactive),–
O=P1(N(CCCl)CCCl)NCCCO1 (configuration not stated),0.671% (inactive),–

# Test: Cell Viability - LYMP2-013 (AID 970);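 note: cells exposed to compound for 24 h at 37 °C; 0% = DMSO only and full inhibition = tetraoctylammonium bromide control; nearly all actives have a fitted effect of over 55% in size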
# Conditions: LYMP2-013 lymphoblastoid cells viability; series mostly up to 92.2 µM; activity change, negative = cytotoxic: at the top concentration
# In short: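 qHTS; 2500 lymphoblastoid cells/well; 5 hr 37 C settle; cpd 24 hr 37 C; CellTiter-Glo, 30 min RT; luminescence. AC50 = Hill fit.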
SMILES,"activity change, negative = cytotoxic",outcome
Oc1ccc(Cl)cc1,-1.93% (inactive),–
COP(=S)(OC)Oc1ccc(SC)c(C)c1,-2.73% (inactive),–
CC(C)c1cccc(C(C)C)c1O,-3.17% (inactive),–
C[C@]12CCC(=O)C=C1CC[C@@H]1[C@@H]2CC[C@]2(C)C(=O)CC[C@@H]12,–,inactive
CCC(C)(C)c1ccc(O)cc1,-8.01% (inactive),–
C[C@]12CCC(=O)C=C1CC[C@@H]1[C@@H]2CC[C@@]2(C)[C@H]1CC[C@]2(C)O,-21.3% (inactive),–
CCCC(C)(COC(N)=O)COC(N)=O,1.34% (inactive),–
CN1C[C@H](C(=O)N[C@]2(C)O[C@@]3(O)[C@@H]4CCCN4C(=O)[C@H](Cc4ccccc4)N3C2=O)C=C2c3cccc4[nH]cc(c34)C[C@H]21,-26.8% (inactive),–
C[C@]1(O)CC[C@H]2[C@@H]3CCC4=CC(=O)CC[C@]4(C)[C@@]3(F)[C@@H](O)C[C@@]21C,-5.72% (inactive),–
COc1cc(OC)c(OC)cc1C=O,-3.12% (inactive),–
CCOC(=O)CC(SP(=S)(OC)OC)C(=O)OCC (configuration not stated),-5.88% (inactive),–
Clc1ccc(C(c2ccc(Cl)cc2)C(Cl)(Cl)Cl)cc1,-6.5% (inactive),–
CC(C)NC(C)C,-1.37% (inactive),–
Nc1ccccc1C(=O)O,3.51% (inactive),–
COC(=O)C(c1ccccc1)C1CCCCN1 (configuration not stated),-8.98% (inactive),–
Nc1ccccc1,-4.43% (inactive),–
NCCc1ccc(O)cc1,-4.68% (inactive),–
O=P1(N(CCCl)CCCl)NCCCO1 (configuration not stated),-3.07% (inactive),–

# Test: Cell Viability - LYMP2-017 (AID 972);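 note: cells exposed to compound for 24 hours at 37 °C; % is set by controls: 0 for no effect and ±100 for the full control effect; nearly all actives have a fitted effect of over 55% in size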
# Conditions: LYMP2-017 lymphoblastoid cell viability; series mostly up to 92.2 µM; activity change, negative = cytotoxicity: at the top concentration
# In short: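 2500 cells/well, 5 h 37 C; cpd 24 h 37 C in complete medium; CellTiter-Glo, 30 min RT; luminescence (ATP). AC50 via Hill fit, qHTS.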
SMILES,"activity change, negative = cytotoxicity",outcome
Oc1ccc(Cl)cc1,4.7% (inactive),–
COP(=S)(OC)Oc1ccc(SC)c(C)c1,-3.96% (inactive),–
CC(C)c1cccc(C(C)C)c1O,4.6% (inactive),–
C[C@]12CCC(=O)C=C1CC[C@@H]1[C@@H]2CC[C@]2(C)C(=O)CC[C@@H]12,–,inactive
CCC(C)(C)c1ccc(O)cc1,-7.68% (inactive),–
C[C@]12CCC(=O)C=C1CC[C@@H]1[C@@H]2CC[C@@]2(C)[C@H]1CC[C@]2(C)O,-9.28% (inactive),–
CCCC(C)(COC(N)=O)COC(N)=O,-19.1% (inactive),–
CN1C[C@H](C(=O)N[C@]2(C)O[C@@]3(O)[C@@H]4CCCN4C(=O)[C@H](Cc4ccccc4)N3C2=O)C=C2c3cccc4[nH]cc(c34)C[C@H]21,-21.6% (inactive),–
C[C@]1(O)CC[C@H]2[C@@H]3CCC4=CC(=O)CC[C@]4(C)[C@@]3(F)[C@@H](O)C[C@@]21C,-1.07% (inactive),–
COc1cc(OC)c(OC)cc1C=O,-10.8% (inactive),–
CCOC(=O)CC(SP(=S)(OC)OC)C(=O)OCC (configuration not stated),-5.26% (inactive),–
Clc1ccc(C(c2ccc(Cl)cc2)C(Cl)(Cl)Cl)cc1,-16.9% (inactive),–
CC(C)NC(C)C,-12.2% (inactive),–
Nc1ccccc1C(=O)O,-20.7% (inactive),–
COC(=O)C(c1ccccc1)C1CCCCN1 (configuration not stated),-15.4% (inactive),–
Nc1ccccc1,-3.23% (inactive),–
NCCc1ccc(O)cc1,-6.34% (inactive),–
O=P1(N(CCCl)CCCl)NCCCO1 (configuration not stated),-3.57% (inactive),–

# — PubChem BioAssay (NCATS)
